Assay results: PubChem BioAssay (Tox21)
Results filed as inconclusive are left out. The source made the active and inactive calls. Unless noted, calls follow the shape of the dose curve; as a rule, active = well fitted curve in the direction sought with a large enough effect in the repeat runs; inconclusive = weak or mixed curves; inactive = no such curve, though single readings can be large; an effect the other way counts as inactive or inconclusive.

What was measured:
[1] = qHTS assay to identify small molecule agonists of the vitamin D receptor (VDR) signaling pathway - cell viability counter screen (AID 743224); also: nearly all actives have a fitted effect of over 50% in size
Procedure, shortened: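 Cells: VDR-bla, 2,000/well, settled 4 h. Treatment: compounds in DMSO, 16 h, 37C/5% CO2. Readout: CellTiter-Glo luminescence after 30 min RT.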

[2] = qHTS assay to identify small molecule antagonists of the vitamin D receptor (VDR) signaling pathway - cell viability counter screen (AID 743225); also: nearly all actives have a fitted effect of over 50% in size
Procedure, shortened: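 Cytotoxicity toward the VDR-bla HEK 293T line was scored by ATP-based CellTiter-Glo luminescence, read in the wells already used for the beta-lactamase readout after 16 h compound treatment under 3 nM 1-alpha,25-dihydroxyvitamin D3 stimulation.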

[3] = qHTS assay to identify small molecule agonists of the NFkB signaling pathway (AID 1159509; active = well fitted curve in the direction sought with a large enough effect in the signal ratio in the repeat runs, not every such curve was filed as active; the % refers to the signal ratio)
Procedure, shortened: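 Readout: FRET fluorescence, 405 nm excitation, 460/530 nm emission; beta-lactamase expression disrupts FRET. Cells: ME-180 stably carrying NF-kB-driven bla reporter. Compound exposure 5 hr, 37 C, 5% CO2.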

[4] = qHTS assay to identify small molecule agonists of the NFkB signaling pathway - cell viability counter screen (AID 1159515; calls by dose curve; also: nearly all actives have a fitted effect of over 55% in size)
Procedure, shortened: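 Cells are seeded (2,000 NFkB-bla ME-180 per well), rested overnight, and dosed with DMSO-dissolved compounds for 5 hr at 37 C. Viability is then read by CellTiter-Glo luminescence after 30 min at room temperature.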

[5] = qHTS assay to identify small molecule agonists of the endoplasmic reticulum stress response signaling pathway (AID 1159516; active = well fitted activation curve with a large enough effect in the signal ratio in the repeat runs, not every such curve was filed as active; the % refers to the signal ratio)
Procedure, shortened: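 Cells are seeded at 1,500 per well and incubated overnight. Compounds in DMSO are added for 5 hr at 37 C, then beta-lactamase FRET substrate for 2 hr at room temperature, and fluorescence at 460 and 530 nm is measured.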

[6] = qHTS assay to identify small molecule agonists of the endoplasmic reticulum stress response signaling pathway - cell viability counter screen (AID 1159517; calls by dose curve;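 also: HeLa cells carrying an ER stress response element beta-lactamase reporter; nearly all actives have a fitted effect of over 50% in size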)
Procedure, shortened: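 Cytotoxicity of test compounds toward ESRE-bla HeLa cells was assessed after 5 hr exposure. The luminescent CellTiter-Glo signal was measured 30 min after reagent addition.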

[7] = qHTS assay to identify small molecule antagonists of the retinoid-related orphan receptor gamma (ROR-gamma) signaling pathway - cell viability counter screen (AID 1159520); also: nearly all actives have a fitted effect of over 50% in size
Procedure, shortened: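 Tet-on ROR gamma CHO cells (1,000/well) were plated 4 hr, given compounds in DMSO for 2 hr at 37 C, then induced with 1 uM final doxycycline for 16 hr. Viability was read as ATP by CellTiter-Glo luminescence after 30 min.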

[8] = target: Nuclear receptor ROR-gamma (Homo sapiens) (UniProt P51449); assay: qHTS assay to identify small molecule antagonists of the retinoid-related orphan receptor gamma (ROR-gamma) signaling pathway (AID 1159521)
Procedure, shortened: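 Readout: ONE-Glo luciferase luminescence, 30 min at room temperature. System: Tet-on RORγ CHO, RORE-LUC. Sequence: compound 2 h, doxycycline 1 uM final, 16 h at 37 C.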

[9] = qHTS assay to identify small molecule agonists of the AP-1 signaling pathway - cell viability counter screen (AID 1159525; calls by dose curve; also: nearly all actives have a fitted effect of over 55% in size)
Procedure, shortened: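 Each titration point was normalised to DMSO and tetra n-octyl ammonium bromide controls. The read was Cell Titer Glo luminescence after 30 min at RT, following 5 h compound exposure of ME-180 AP-1-bla cells at 37 °C.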

[10] = qHTS assay to identify small molecule agonists of the AP-1 signaling pathway (AID 1159526; calls by dose curve)
[11] = target: Retinoic acid receptor RXR-alpha (Homo sapiens) (UniProt P19793); assay: qHTS assay to identify small molecule agonists of the RXR signaling pathway (AID 1159527; calls by dose curve; also: nearly all actives have a fitted effect of over 35% in size)
Procedure, shortened: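 Reporter activation is measured as beta-lactamase activity via FRET substrate cleavage (emission 460/530 nm) in HEK 293T cells expressing an RXR-alpha-driven bla construct, following 16 hr compound exposure at 37 C.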

[12] = qHTS assay to identify small molecule agonists of the RXR signaling pathway - cell viability counter screen (AID 1159529); also: nearly all actives have a fitted effect of over 50% in size
Procedure, shortened: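 Tox21 10K compounds were tested for cytotoxicity against GeneBLAzer RXR-alpha HEK 293T cells grown in 2% charcoal-stripped FBS. Exposure lasted 16 hr at 37 C, 5% CO2; viability read by CellTiter-Glo luminescence.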

[13] = qHTS assay to identify small molecule antagonists of the retinoid acid receptor (RAR) signaling pathway - cell viability counter screen (AID 1159551); also: nearly all actives have a fitted effect of over 35% in size
Procedure, shortened: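 Cells (C3RL4) are plated, incubated overnight, dosed with compound in DMSO, then given retinol at 1 uM final. After 6 h at 37 C, CellTiter-Glo is added and luminescence read following 30 min at room temperature.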

[14] = qHTS assay to identify small molecule antagonists of the retinoic acid receptor (RAR) signaling pathway (AID 1159552; also: nearly all actives have a fitted effect of over 50% in size)
Procedure, shortened: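 Overnight-plated C3RL4 reporter cells get compound, then retinol to 1 uM final; plates sit 6 hr at 37 C, 5% CO2. A luciferase reagent is added and light output recorded after 30 min at room temperature.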

[15] = qHTS assay to identify small molecule agonists of the retinoic acid receptor (RAR) signaling pathway (AID 1159553); conditions: C3RL4 RARE luciferase reporter, agonist, 6 h; activation: at 73.3 µM (top of the series)
Procedure, shortened: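 Seed C3RL4 reporter cells at 1,000 per well and incubate overnight at 37 C. Add compounds in DMSO, incubate 6 hr. Add luciferase reagent, wait 30 min at room temperature, read luminescence.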

[16] = target: Luciferin 4-monooxygenase (Photinus pyralis) (UniProt P08659); assay: qHTS assay to identify small molecule inhibitors of firefly luciferase (AID 1224835); also: nearly all actives have a fitted effect of over 25% in size
Procedure, shortened: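 Quantitative HTS format; KM concentrations of both substrates. Purified P. pyralis FLuc activity quantified from luminescence images.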

[17] = qHTS assay to identify small molecule agonists of the constitutive androstane receptor (CAR) signaling pathway - cell viability counter screen (AID 1224836); also: nearly all actives have a fitted effect of over 45% in size
Procedure, shortened: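 Fluorescence from CellTiter-Fluor indicates live cells after 23 h exposure. The human hepatoma line expresses hCAR and a CYP2B6-2.2kb reporter. Incubation medium contains 0.75 uM PK11195 (final).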

[18] = qHTS assay to identify small molecule antagonists of the constitutive androstane receptor (CAR) signaling pathway - cell viability counter screen (AID 1224837); also: nearly all actives have a fitted effect of over 45% in size
Procedure, shortened: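 Viability was measured with CellTiter-Fluor in a HepG2 line carrying stably transfected hCAR and a CYP2B6-2.2kb construct. Cells were exposed for 23 hr at 37 C to 15 compound concentrations with 50 nM CITCO as agonist.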

[19] = qHTS assay to identify small molecule antagonists of the estrogen related receptor (ERR) signaling pathway from Tox21 library - cell viability counter screen (AID 1224834); also: nearly all actives have a fitted effect of over 30% in size
Procedure, shortened: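 ERR cells, 2,000/well; 6 h settle at 37 C/5% CO2; pin-tool compound transfer in DMSO; 17.5 h at 37 C; CellTiter-Fluor, 30 min; fluorescence intensity.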

[20] = target: Nuclear receptor subfamily 1 group I member 3 (Homo sapiens) (UniProt Q14994); assay: qHTS assay to identify small molecule antagonists of the constitutive androstane receptor (CAR) signaling pathway (AID 1224838);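 also: HepG2 cells stably expressing hCAR with CYP2B6 luciferase reporter stimulated by CITCO; nearly all actives have a fitted effect of over 40% in size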
Procedure, shortened: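 Antagonist mode used CITCO at a final 50 nM to activate CAR in human hepatoma HepG2 cells carrying stable hCAR and a 2.2 kb CYP2B6 promoter-luciferase construct. Compounds were tested at 15 concentrations over 24 h, with luminescence as the end point.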

Measured: Potency

Chain of Nuclear receptor subfamily 1 group I member 3 (Homo sapiens) (Q14994 whole entry, looked up): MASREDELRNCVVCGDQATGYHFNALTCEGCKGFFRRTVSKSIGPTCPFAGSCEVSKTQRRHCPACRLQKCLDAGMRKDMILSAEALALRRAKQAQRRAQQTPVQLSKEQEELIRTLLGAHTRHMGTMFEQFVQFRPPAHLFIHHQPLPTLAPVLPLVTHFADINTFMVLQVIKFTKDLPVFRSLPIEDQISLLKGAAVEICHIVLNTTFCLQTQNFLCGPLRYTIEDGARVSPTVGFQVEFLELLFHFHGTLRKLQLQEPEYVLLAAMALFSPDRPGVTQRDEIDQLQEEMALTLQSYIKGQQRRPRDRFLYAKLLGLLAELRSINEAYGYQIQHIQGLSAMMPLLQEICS
Chain of Retinoic acid receptor RXR-alpha (Homo sapiens) (P19793 whole entry, looked up): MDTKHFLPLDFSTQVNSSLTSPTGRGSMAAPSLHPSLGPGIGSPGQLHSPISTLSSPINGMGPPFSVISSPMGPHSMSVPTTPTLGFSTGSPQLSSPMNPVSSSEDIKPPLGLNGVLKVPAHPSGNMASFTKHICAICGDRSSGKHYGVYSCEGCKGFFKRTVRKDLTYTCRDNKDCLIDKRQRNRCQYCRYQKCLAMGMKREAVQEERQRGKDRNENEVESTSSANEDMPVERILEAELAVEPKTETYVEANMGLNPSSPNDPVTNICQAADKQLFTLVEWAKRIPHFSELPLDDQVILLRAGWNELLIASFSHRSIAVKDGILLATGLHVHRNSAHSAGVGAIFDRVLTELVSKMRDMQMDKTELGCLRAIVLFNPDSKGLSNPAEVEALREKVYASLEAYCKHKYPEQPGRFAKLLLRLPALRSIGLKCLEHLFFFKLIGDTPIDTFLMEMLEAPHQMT
Chain of Luciferin 4-monooxygenase (Photinus pyralis) (P08659 whole entry, looked up): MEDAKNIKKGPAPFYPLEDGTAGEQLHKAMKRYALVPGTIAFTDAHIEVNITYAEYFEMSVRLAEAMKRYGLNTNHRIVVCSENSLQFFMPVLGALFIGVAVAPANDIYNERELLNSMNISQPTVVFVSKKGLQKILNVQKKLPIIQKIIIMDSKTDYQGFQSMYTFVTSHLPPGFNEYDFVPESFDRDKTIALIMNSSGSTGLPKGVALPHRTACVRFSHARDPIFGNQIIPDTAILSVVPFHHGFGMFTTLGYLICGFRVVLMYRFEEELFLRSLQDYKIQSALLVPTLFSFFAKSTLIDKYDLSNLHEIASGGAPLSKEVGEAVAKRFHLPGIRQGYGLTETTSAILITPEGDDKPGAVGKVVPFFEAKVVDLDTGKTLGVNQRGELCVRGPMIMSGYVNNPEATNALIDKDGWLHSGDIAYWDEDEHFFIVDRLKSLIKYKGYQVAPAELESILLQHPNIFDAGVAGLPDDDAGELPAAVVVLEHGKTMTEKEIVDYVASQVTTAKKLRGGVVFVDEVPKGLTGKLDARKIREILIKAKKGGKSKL

CCCCCCCCC(=O)OCC
not listed: [19] | [20]
inactive: all other assays above

O=C1c2ccccc2-c2ccccc21
not listed: [16]
inactive: all other assays above

CC(C)C(=O)Nc1cccc(C(F)(F)F)c1
not listed: [16]
inactive: all other assays above

Cn1c(=O)c2c(ncn2CC2OCCO2)n(C)c1=O
not listed: [17] | [18] | [19]
inactive: all other assays above

CCC(C)(C)C1CCC(=O)CC1
not listed: [16] | [19] | [20]
inactive: all other assays above

Nc1cc(S(=O)(=O)O)ccc1S(=O)(=O)O
not listed: [16] | [20]
inactive: all other assays above

O=S1(=O)CCCC1
not listed: [16]
inactive: all other assays above

CCCCOC(=O)C(=O)OCCCC
not listed: [16]
inactive: all other assays above
